The results in this text go back to PubChem BioAssay (NCATS).

The structures appear in SMILES notation. Records with an inconclusive call do not appear. Activity calls are given as the source filed them. Calls follow the shape of the full dose curve.

The nature of the assay: A High-Content qHTS Against Drug Library for the Identification of Small Molecules that Inhibit DYT1 Early Onset Primary Dystonia-Associated Cell Pathology (AID 1645839). As to conditions: HEK293 Flp-In EGFP-delE TorsinA, punctate imaging, 48 h; series mostly up to 46.1 µM; % pathology change, negative = correction: at the top concentration. The source says:
Nicole Calakos M.D., Ph.D.
Duke University School of Medicine, Durham, NC
In DYT1 dystonia due to delGAG in the TOR1A gene, there is a robust and widely replicated finding of TorsinA protein mislocalization caused when the mutant protein is in excess of the wildtype protein (1-7). Stable HEK293 cell lines were created that replicate this phenomenon. Inducible expression of an EGFP-hu delE TorsinA encoding cDNA causes pronounced punctate cellular distribution. […] This phenotypic difference in EGFP-huTorsinA fusion protein distribution serves as an indicator of cell pathology. […] RNAi screen results with the assay were validated in DYT1 patient cell phenotypes, intersected with a known dystonia gene, and led to discovery of new human genetic dystonia associations.
The bioassay described herein is a high-content image screen with two readouts. The "%pathology" readout is the primary qHTS data channel, while the "cellcount" is the counterscreen qHTS channel. Desired active compounds are those that show inhibition in %pathology channel but no activity or minimal toxicity in cellcount readout.
1. Kustedjo, K., Bracey, M.H., and Cravatt, B.F. (2000). […] J. Biol. Chem. 275, 27933 - 27939.
2. Bragg, D.C., Kaufman, C.A., Kock, N., and Breakefield, X.O. (2004). Inhibition of N-linked glycosylation prevents inclusion formation by the dystonia-related mutant form of torsinA. Mol. Cell. Neurosci. 27, 417 - 426.
3. Gonzalez-Alegre, P., and Paulson, H.L. (2004). Aberrant Cellular Behavior of Mutant TorsinA Implicates Nuclear Envelope Dysfunction in DYT1 Dystonia. J. Neurosci. 24, 2593 - 2601.
4. Goodchild, R.E., and Dauer, W.T. (2004). Mislocalization to the nuclear envelope: an effect of the dystonia-causing torsinA mutation. Proc. Natl. Acad. Sci. U. S. A. 101, 847 - 852.
5. Kock, N., Allchorne, A.J., Sena-Esteves, M., Woolf, C.J., and Breakefield, X.O. (2006). RNAi blocks DYT1 mutant torsinA inclusions in neurons. Neurosci. Lett. 395, 201 - 205.
6. Hewett, J.W., Nery, F.C., Niland, B., Ge, P., Tan, P., Hadwiger, P., Tannous, B.A., Sah, D.W.Y., and Breakefield, X.O. (2008). siRNA knock-down of mutant torsinA restores processing through secretory pathway in DYT1 dystonia cells. Hum. Mol. Genet. 17, 1436 - 1445.
7. Calakos, N., Patel, V.D., Gottron, M., Wang, G., Tran-Viet, K.N., Brewington, D., Beyer, J.L., Steffens, D.C., Krishnan, R.R., and Zuchner, S. (2010). Functional evidence implicating a novel TOR1A mutation in idiopathic, late-onset focal dystonia. J. Med. Genet. 47, 646 - 650.
8. Rittiner* JE, Caffall* ZF, Hernandez-Martinez R, Sanderson SM, Pearson JL, Tsukayama KK, Liu AY, Xiao C, Tracy S, Shipman MK, Hickey P, Johnson J, Scott B, Stacy M, Saunders-Pullman R, Bressman S, Simonyan K, Sharma N, Ozelius LJ, Cirulli ET, Calakos N. Functional Genomic Analyses of Mendelian and Sporadic Disease Identify Impaired eIF2alpha Signaling as a Generalizable Mechanism for Dystonia. Neuron. 2016 Dec 21;92(6):1238-1251. doi: 10.1016/j.neuron.2016.11.012. Epub 2016 Dec 8. PMID: 27939583; PMCID: PMC5320521.
High-content, High-throughput Drug Screening Assay
The TorsinA mislocalization assay was modified from the previously published assay to accommodate compound testing in 1536 well format.1 Briefly, Flp-In T-REx 293 cells from Invitrogen in which a single copy of a cDNA is recombined into a specific genomic locus was used to create tetracycline-inducible expression of cDNA encoding either EGFP-hTOR1A (WT) or EGFP-delE hTOR1A (DYT1). WT and DYT1 cells were diluted to a concentration of 2 x 10^5 cells/mL in reduced serum media (DMEM High Glucose containing 1% tetracycline-tested FBS, 2 mM L-Glutamine, and 1% Penicillin/Streptomycin). 4 µl of WT cells and 4 µl of DTY1 cells were added to column 1 and columns 2-48, respectively, of a poly-D-lysine-coated, low base, black, clear bottom 1536 well plate (Corning, Corning, NY) using the BioRAPTR FRD Microfluidic Workstation (Beckman Coulter, Indianapolis, IN). The final cell number was 800 cells/well. […]
Background: In qHTS, concentration-response curves come from the screen itself.
For `CC(C)Cc1ccc(CC(=O)O)cc1`, the “% pathology change, negative = correction” value (from here on “% pathology change”) is 3.37% (inactive).
For `C[N+]1(C)CCC(=C(c2ccccc2)c2ccccc2)CC1` the value was 14.2% (inactive).
Regarding `Cc1ccc(-c2ncc(Cl)cc2-c2ccc(S(C)(=O)=O)cc2)cn1`, the “% pathology change” value was -4.47% (inactive).
For `CCN[C@@H]1C[C@H](N)[C@@H](OC2OC(CN)=CCC2N)[C@H](O)[C@H]1O[C@H]1OC[C@](C)(O)[C@H](NC)[C@H]1O` (stereo not given in full) the value was 3.5% [at 0.369 µM] (inactive); for `OCCOCCN1CCN(C2=Nc3ccccc3Sc3ccccc32)CC1`, -5.17% (inactive); for `Cc1cc(NS(=O)(=O)c2ccc(N)cc2)nc(C)n1`, 10.9% (inactive).
For `NC(=S)N/N=C/c1cccnc1` the value was -4.03% (inactive); for `CC(=O)Nc1ccc(OCC(O)CNC(C)C)cc1` (stereo not given), 7.07% (inactive); for `CCCN(CCc1cccs1)[C@H]1CCc2c(O)cccc2C1`, 3% (inactive).
For the compound `O=C(O)Cc1csc(-c2ccc(Cl)cc2)n1`, the “% pathology change” value is -1.23% (inactive).
As to `O=[N+]([O-])c1ccc(/C=N\O)o1`, the “% pathology change” value was 0.723% (inactive).
For `C[C@@H](O)[C@H]1C(=O)N2C(C(=O)O)=C(S[C@@H]3CN[C@H](CNS(N)(=O)=O)C3)[C@H](C)[C@H]12` the value was 0.406% (inactive); for `O=C1c2cccc3c2[C@H](CCC3)CN1[C@@H]1CN2CCC1CC2`, -12.2% (inactive); for `O=C(c1ccc(F)cc1)C1CCN(CCn2c(=S)[nH]c3ccccc3c2=O)CC1`, -0.957% (inactive).
For the compound `CC(=O)OC[C@H]1O[C@@H](n2ncc(=O)[nH]c2=O)[C@H](OC(C)=O)[C@@H]1OC(C)=O`, the “% pathology change” value is 16.1% (inactive).
Consider `CC(C)CCCC(C)N` (stereo not given), for which the “% pathology change” value was 12.4% (inactive).
Regarding `Cc1cn([C@H]2C[C@H](F)[C@@H](CO)O2)c(=O)[nH]c1=O`, the “% pathology change” value was 14.1% (inactive).
For `CC(C)(C)NC[C@H](O)COc1cccc2c1CCCC2=O` the value was -1.74% (inactive); for `CCOc1ccccc1C(N)=O`, 5.71% (inactive).
Take `O=S(=O)(O)c1ccc(O)cc1`: the “% pathology change” value was 11.9% (inactive).
For `O=C(O)CCNC(=O)c1ccccc1` the value was 0.335% (inactive); for `CCOC(=O)[C@@](C)(N)Cc1ccc(O)c(O)c1`, 0.457% (inactive); for `O=C(Nc1ccc([N+](=O)[O-])cc1)Nc1ccc([N+](=O)[O-])cc1`, -7.05% (inactive).
For `CC(=O)OCC(=O)[C@H]1CC[C@H]2[C@@H]3CCC4=CC(=O)CC[C@]4(C)[C@H]3CC[C@]12C`, the “% pathology change” value was 31% (inactive).
On to `Clc1cccc(C(c2ccc3nc[nH]c3c2)n2ccnc2)c1` (stereo not given), for which the “% pathology change” value was -10.2% (inactive).
In the case of `CC(C)NCC(O)c1ccc2ccccc2c1` (stereo not given), the “% pathology change” value was -25.9% (inactive).
For `CCCN(CCC)S(=O)(=O)c1ccc(C(=O)O)cc1` the value was 1.14% (inactive); for `CCCCC(CC)COC(=O)c1ccc(N(C)C)cc1` (stereo not given), 12.5% (inactive).
Then `CCCCCCCCCCCCCCCC(=O)O`, with 2.18% (inactive).
Turning to `CC(C(=O)O)c1cccc(Oc2ccccc2)c1` (stereo not given), the “% pathology change” value was -11.1% (inactive).
On to `CCCCCCCCCCCCCC(=O)OC(C)C`, for which the “% pathology change” value was 0.57% (inactive).
For `CCOCCn1c(N2CCCN(C)CC2)nc2ccccc21` the value was 4.49% (inactive); for `COc1ccc(CCN(C)CCCN2CCc3cc(OC)c(OC)cc3CC2=O)cc1OC`, -1.99% (inactive); for `N#CCC(=O)NN`, 17% (inactive).
For the compound `CCNC(=O)/C=C/c1cccc(Br)c1`, the “% pathology change” value was -2.59% (inactive).
`Cc1c(-c2ccccc2)oc2c(C(=O)OCCN3CCCCC3)cccc2c1=O`: the “% pathology change” value was 5.63% (inactive).
For the compound `CC(=O)O[C@]1(C(C)=O)CC[C@H]2[C@@H]3C=C(Cl)C4=CC(=O)CC[C@]4(C)[C@H]3CC[C@@]21C`, the “% pathology change” value was 1.29% (inactive).
On to `CCN(CC)CCNC(=O)c1cc(Br)c(N)cc1OC`, for which the “% pathology change” value is -0.998% (inactive).
For `CCCCC(CC)CN1CN(CC(CC)CCCC)CC(C)(N)C1` (stereo not given) the value was 7.75% (inactive).
Then `Cc1cc(CC(=O)O)c(C)n1-c1ccc(Cl)cc1`, with -32.9% (inactive).
